Several values for one entry are separate records, joined by “and”; a condition that tells them apart may be missing. Identical values can stand only once. Where a structure was tested more than once in an assay, its records may differ in their call. Activity calls are given as the source filed them. Where a call stands in place of a potency, no number is given. Unless noted, the call rests on the fitted dose curve; in most records, active means well fitted curve in the direction sought with a large enough effect in the repeat runs; inconclusive means weak or mixed curves; inactive means no such curve, though single readings can be large; an effect the other way counts as inactive or inconclusive.
What was measured:
[1] = qHTS assay to identify small molecule antagonists of the thyroid receptor (TR) signaling pathway - cell viability counter screen (AID 743064); further: nearly all actives have a fitted effect of over 50% in size; further: potency means the concentration at half of the fitted maximal effect
Outline: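 Plate GH3.TRE-Luc cells; incubate 4 h at 37 °C; add compound, then T3 to 1 nM final; incubate 23.5 h; add CellTiter-Fluor; incubate 30 min at 37 °C, 5% CO2; read fluorescence.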

[2] = qHTS assay to identify small molecule antagonists of the thyroid receptor (TR) signaling pathway (AID 743065); further: nearly all actives have a fitted effect of over 55% in size; further: potency means the concentration at half of the fitted maximal effect
Outline: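 Antagonism measured as loss of luciferase signal in GH3 cells stably carrying a TRE-luciferase reporter, co-treated with compound and T3 (1 nM final) for 23.5 h at 37 C. Viability was read in the same well by CellTiter-Fluor.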

[3] = test system: thyroid hormone receptor (rat, GH3 cells); assay: qHTS assay to identify small molecule agonists of the thyroid receptor (TR) signaling pathway (AID 743066; calls by dose curve)
[4] = qHTS assay to identify small molecule antagonists of the estrogen receptor alpha (ER-alpha) signaling pathway - cell viability counter screen (AID 743074; calls by dose curve; further: nearly all actives have a fitted effect of over 45% in size)
[5] = biological target: Estrogen receptor (Homo sapiens) (UniProt P03372); assay: qHTS assay to identify small molecule agonists of the estrogen receptor alpha (ER-alpha) signaling pathway (AID 743075; calls by dose curve; further: potency means the concentration at half of the fitted maximal effect)
[6] = biological target: Estrogen receptor (Homo sapiens) (UniProt P03372); assay: qHTS assay to identify small molecule agonists of the estrogen receptor alpha (ER-alpha) signaling pathway using the BG1 cell line (AID 743079); details: BG1Luc4E2 cells, ERE-luciferase agonist, 22 h; activation: at 70.3 µM (top of the series) unless noted; further: nearly all actives have a fitted effect of over 20% in size; further: potency means the concentration at half of the fitted maximal effect
[7] = qHTS assay to identify small molecule antagonists of the estrogen receptor alpha (ER-alpha) signaling pathway using the BG1 cell line (AID 743080; calls by dose curve;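 further: BG1 cells stimulated with 17beta-estradiol alongside compound; nearly all actives have a fitted effect of over 25% in size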)
Outline: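 BG1Luc4E2, endogenous ER-alpha, 4xERE-luc; 5 d charcoal-stripped FBS, phenol red free; 24 h plating; cpd + 17beta-estradiol 21.5 h, 37 C/5% CO2; CellTiter-Fluor viability 30 min, then ONE-Glo luciferase 30 min RT.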

[8] = qHTS assay to identify small molecule antagonists of the estrogen receptor alpha (ER-alpha) signaling pathway using the BG1 cell line - cell viability counter screen (AID 743081);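 further: compound given together with 17beta-estradiol as the ER stimulus; nearly all actives have a fitted effect of over 45% in size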
[9] = biological target: Aromatase (Homo sapiens) (UniProt P11511); assay: qHTS assay to identify aromatase inhibitors (AID 743083); further: nearly all actives have a fitted effect of over 55% in size
[10] = biological target: Estrogen receptor (Homo sapiens) (UniProt P03372); assay: qHTS assay to identify small molecule antagonists of the estrogen receptor alpha (ER-alpha) signaling pathway (AID 743069; active means well fitted curve in the direction sought with a large enough effect in the signal ratio in the repeat runs, not every such curve was filed as active; inconclusive means weak or mixed curves, or effect the other way; inactive means no such curve, though single readings can be large or run the other way; the % refers to the signal ratio)
Outline: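 Fluorescence intensity from a beta-lactamase FRET substrate served as the read-out. Cells: HEK293 with stably integrated ER-alpha-UAS-bla reporter. Agonist 17beta-estradiol was co-added with compounds; incubation 18 hr at 37C, substrate 2 hr at room temperature.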

Sequence of Estrogen receptor (Homo sapiens) (P03372 whole entry, looked up): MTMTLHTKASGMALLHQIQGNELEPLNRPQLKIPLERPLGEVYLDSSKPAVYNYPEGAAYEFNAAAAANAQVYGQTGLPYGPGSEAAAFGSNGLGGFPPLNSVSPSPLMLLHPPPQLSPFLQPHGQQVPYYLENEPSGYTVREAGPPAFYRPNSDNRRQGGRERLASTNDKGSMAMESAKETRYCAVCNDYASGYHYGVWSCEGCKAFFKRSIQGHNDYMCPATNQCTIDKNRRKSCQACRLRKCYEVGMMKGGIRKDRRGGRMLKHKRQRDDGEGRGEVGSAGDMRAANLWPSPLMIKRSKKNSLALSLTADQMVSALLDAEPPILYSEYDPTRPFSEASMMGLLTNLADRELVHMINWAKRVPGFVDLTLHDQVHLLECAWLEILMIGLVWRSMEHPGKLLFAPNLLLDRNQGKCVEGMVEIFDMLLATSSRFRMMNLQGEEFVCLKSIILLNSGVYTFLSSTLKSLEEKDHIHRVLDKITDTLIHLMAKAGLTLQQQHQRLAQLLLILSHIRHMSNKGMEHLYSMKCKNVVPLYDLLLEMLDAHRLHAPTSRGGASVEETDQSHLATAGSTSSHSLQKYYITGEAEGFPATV
Sequence of Aromatase (Homo sapiens) (P11511 whole entry, looked up): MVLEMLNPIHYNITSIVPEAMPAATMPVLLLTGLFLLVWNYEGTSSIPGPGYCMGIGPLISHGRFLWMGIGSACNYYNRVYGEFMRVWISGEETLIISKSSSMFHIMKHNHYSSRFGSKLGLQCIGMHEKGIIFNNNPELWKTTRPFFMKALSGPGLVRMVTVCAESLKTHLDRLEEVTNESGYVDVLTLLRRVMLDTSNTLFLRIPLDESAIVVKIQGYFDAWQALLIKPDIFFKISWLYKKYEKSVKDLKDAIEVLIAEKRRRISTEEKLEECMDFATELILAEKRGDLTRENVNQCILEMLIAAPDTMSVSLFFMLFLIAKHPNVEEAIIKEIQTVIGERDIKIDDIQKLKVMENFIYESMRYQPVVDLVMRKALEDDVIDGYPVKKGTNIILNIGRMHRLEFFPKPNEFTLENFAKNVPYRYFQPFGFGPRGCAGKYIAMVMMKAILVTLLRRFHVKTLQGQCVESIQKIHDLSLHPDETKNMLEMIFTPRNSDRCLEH

Cc1cc(C)cc(O)c1
Potency [1]: inactive
Potency [2]: inactive
Potency [3]: inactive
Potency [4]: inactive
Potency [5]: inactive
Potency [6]: inactive
Potency [7]: inactive
Potency [8]: inactive
Potency [9]: inactive

C[Si](C)(C)N[Si](C)(C)C
Potency [1]: inactive
Potency [2]: inactive
Potency [3]: inactive
Potency [10]: inactive
Potency [5]: 86.4 nM [inconclusive] (active) and inactive
Potency [6]: inactive
Potency [7]: inactive
Potency [8]: inactive
Potency [9]: inactive

CC(=O)OC[C@H]1O[C@@](COC(C)=O)(O[C@H]2O[C@H](COC(C)=O)[C@@H](OC(C)=O)[C@H](OC(C)=O)[C@H]2OC(C)=O)[C@@H](OC(C)=O)[C@@H]1OC(C)=O
Potency [1]: inactive
Potency [2]: inactive
Potency [3]: inactive
Potency [4]: inactive
Potency [8]: inactive
Potency [9]: inactive

CC(=O)C(C)C
Potency [1]: inactive
Potency [2]: inactive
Potency [3]: inactive
Potency [10]: inactive
Potency [4]: inactive
Potency [5]: inactive
Potency [6]: inactive
Potency [7]: inactive
Potency [8]: inactive
Potency [9]: inactive

O=C1CCCCCCCCCCC1
Potency [1]: inactive
Potency [2]: inactive
Potency [3]: inactive
Potency [4]: inactive
Potency [5]: inactive
Potency [6]: inactive
Potency [7]: inactive
Potency [8]: inactive
Potency [9]: inactive

C=CC(=O)NCOCCCC
Potency [1]: inactive
Potency [2]: inactive
Potency [3]: inactive
Potency [10]: inactive
Potency [4]: inactive
Potency [5]: inactive
Potency [6]: inactive
Potency [7]: inactive
Potency [8]: inactive
Potency [9]: inactive

CC(C)=CCC/C(C)=C/C=O
Potency [1]: inactive
Potency [2]: inactive
Potency [3]: inactive
Potency [4]: inactive
Potency [5]: inactive
Potency [6]: inactive
Potency [7]: inactive
Potency [8]: inactive
Potency [9]: inactive

CCCCC(=O)O
Potency [1]: inactive
Potency [2]: inactive
Potency [3]: inactive
Potency [4]: inactive
Potency [5]: inactive
Potency [6]: inactive and 49.1 µM (active)
Potency [7]: inactive
Potency [8]: inactive
Potency [9]: inactive

O=C(O)Cc1c[nH]c2ccccc12
Potency [1]: inactive
Potency [2]: inactive
Potency [3]: inactive
Potency [4]: inactive
Potency [8]: inactive

Nc1cccc(N)n1
Potency [1]: inactive
Potency [2]: inactive
Potency [3]: inactive
Potency [4]: inactive
Potency [5]: inactive
Potency [6]: inactive
Potency [7]: inactive
Potency [8]: inactive
Potency [9]: inactive

C[n+]1ccn(CCO)c1
Potency [1]: inactive
Potency [2]: inactive
Potency [3]: inactive
Potency [4]: inactive
Potency [7]: inactive
Potency [8]: inactive
Potency [9]: inactive

COc1ccc(N)c(OC)c1
Potency [1]: inactive
Potency [2]: inactive
Potency [3]: inactive
Potency [4]: inactive
Potency [5]: inactive
Potency [6]: inactive
Potency [7]: inactive
Potency [8]: inactive
Potency [9]: inactive

Nc1cccc(C(F)(F)F)c1
Potency [1]: inactive
Potency [2]: inactive
Potency [3]: inactive
Potency [4]: inactive
Potency [5]: inactive
Potency [6]: inactive
Potency [7]: inactive
Potency [8]: inactive
Potency [9]: inactive

CCCCCCCCCCCC(=O)N(C)CC(=O)O
activity change, negative = cytotoxic [1]: 15.6% [at 8.44 µM] (inactive)
Potency [2]: 59.2 µM (active)
activity, negative = inhibition [2]: 7.52% [at 8.44 µM] (inactive)
Potency [3]: inactive
Potency [4]: inactive
Potency [5]: inactive
activation [6]: -3.44% [at 8.47 µM] (inactive)
Potency [7]: inactive
Potency [8]: inactive
Potency [9]: inactive

NC(=O)c1ncn([C@@H]2O[C@H](CO)[C@@H](O)[C@H]2O)n1
Potency [1]: 33.5 µM (active)
Potency [2]: 13.3 µM (active) and 28.8 µM (active)
Potency [3]: inactive
Potency [4]: inactive
Potency [8]: inactive
Potency [9]: inactive

COc1ccccc1[N+](=O)[O-]
Potency [1]: inactive
Potency [2]: inactive
Potency [3]: inactive
Potency [4]: inactive
Potency [8]: inactive
Potency [9]: inactive

OCC(CO)(CO)CO
Potency [1]: inactive
Potency [2]: inactive
Potency [3]: inactive
Potency [4]: inactive
Potency [5]: inactive
Potency [6]: inactive
Potency [7]: inactive
Potency [8]: inactive
Potency [9]: inactive

O=C(NCC1CCCCN1)c1cc(OCC(F)(F)F)ccc1OCC(F)(F)F (stereo not drawn)
Potency [1]: 29.8 µM (active)
Potency [2]: 53.5 µM (active)
Potency [3]: inactive
Potency [4]: inactive
Potency [8]: inactive

NCCNCCNCCN
Potency [1]: inactive
Potency [2]: inactive
Potency [3]: inactive
Potency [4]: inactive
Potency [8]: inactive

CN=C(NC#N)NCCSCc1nc[nH]c1C
Potency [1]: inactive
Potency [2]: inactive
Potency [3]: inactive
Potency [4]: inactive
Potency [5]: inactive
Potency [6]: inactive
Potency [7]: inactive
Potency [8]: inactive
Potency [9]: inactive

Cc1ccccc1Cl
Potency [1]: inactive
Potency [2]: inactive
Potency [3]: inactive
Potency [4]: inactive
Potency [5]: inactive
Potency [6]: inactive
Potency [7]: inactive
Potency [8]: inactive
Potency [9]: inactive

C=CC(C)(C)C
Potency [1]: inactive
Potency [2]: inactive
Potency [3]: inactive
Potency [10]: inactive
Potency [4]: inactive
Potency [5]: inactive
Potency [6]: inactive
Potency [7]: inactive
Potency [8]: inactive
Potency [9]: inactive

COc1ccc([C@@H]2CC(=O)c3c(O)cc(O[C@@H]4O[C@H](CO[C@@H]5O[C@@H](C)[C@H](O)[C@@H](O)[C@H]5O)[C@@H](O)[C@H](O)[C@H]4O)cc3O2)cc1OC
Potency [1]: inactive
Potency [2]: inactive
Potency [3]: inactive
Potency [4]: inactive
Potency [5]: inactive
Potency [6]: inactive
Potency [7]: inactive
Potency [8]: inactive
Potency [9]: inactive

CC(O)CNCC(C)O (stereo not drawn)
Potency [1]: inactive
Potency [2]: inactive
Potency [3]: inactive
Potency [10]: inactive
Potency [4]: inactive
Potency [5]: inactive
Potency [6]: inactive
Potency [7]: inactive
Potency [8]: inactive
Potency [9]: inactive
